Tau fibril ThT: blocks human tau fibril formation measured by thioflavin T; recombinant tau K18 P301L, heparin-induced fibrillization, ThT fluorescence; Potency, µM (titrated, usually from 57.4 µM), for the others: at the highest dose activity, negative = inhibition, actives largely listed as inhibitors; hit rate 2.1% among 270,000; P10636; further: potency means the concentration at half of the fitted maximal effect; nearly all actives have a fitted effect of over 55% in size
Target sequence (P10636 561-689 P618L limits assumed): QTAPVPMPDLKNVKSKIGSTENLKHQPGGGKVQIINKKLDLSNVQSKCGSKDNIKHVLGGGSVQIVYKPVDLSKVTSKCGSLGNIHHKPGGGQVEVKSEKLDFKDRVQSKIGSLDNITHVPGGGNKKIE
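ThT emission at 510 nm, taken 1 hr after adding 30 uM dye, quantifies aggregates formed when 20 uM heparin acts on human tau K18 P301L for 6 hr at 37 C.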
JMJD2E inh: JMJD2E (human) inhibition. Potency, µM (top dose mostly 57.1 µM), for inactives: top-dose activity change, negative = inhibition, usual class: inhibitors. JMJD2E catalytic domain, FDH-coupled NADH fluorescence (FDH is formaldehyde dehydrogenase). AID 2147. hit rate 1.6% among 230,000; active means well fitted inhibition curve with a large enough effect, not every such curve was filed as active; inconclusive means small, poorly fitted or top-dose-only effect, or another doubt; inactive means no such curve, though single readings can be large or run the other way;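 further: potency means the concentration at half of the fitted maximal effect; 0% = wells with enzyme and -100% = buffer wells without enzyme; nearly all actives have a fitted effect of over 50% in size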
Target sequence (B2RXH2 1-337 limits assumed): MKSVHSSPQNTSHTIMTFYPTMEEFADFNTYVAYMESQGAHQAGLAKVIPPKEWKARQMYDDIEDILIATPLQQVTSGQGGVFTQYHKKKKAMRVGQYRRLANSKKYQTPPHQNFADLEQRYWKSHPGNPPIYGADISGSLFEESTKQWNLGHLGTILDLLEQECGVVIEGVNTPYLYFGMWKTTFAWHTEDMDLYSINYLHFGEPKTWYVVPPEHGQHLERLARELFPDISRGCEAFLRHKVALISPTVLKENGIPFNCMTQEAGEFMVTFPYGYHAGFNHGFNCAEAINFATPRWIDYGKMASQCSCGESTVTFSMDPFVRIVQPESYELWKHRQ
Tau FP inhib: inhibitors of human tau fibril formation. P10636. K18 P301L tau heparin fibrillization, Alexa594 FP, 6 h. AID 1468. Potency, µM (highest dose often 57.7 µM), for the others: at the highest dose activity, negative = inhibition, usual class: inhibitors. hit rate 0.39% among 280,000; further: potency means the concentration at half of the fitted maximal effect; nearly all actives have a fitted effect of over 55% in size
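Recombinant K18 P301L […], labeled with Alexa 594 at 0.24 uM over 15 uM unlabeled; heparin inducer 20 uM final; 37 C, 6 hr; FP endpoint.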
FBPA coupling cs: counter-screen for Giardia aldolase inhibitors: coupling enzyme system. activity change, negative = inhibition, % at 58.2 µM, hits read low. coupling enzyme system counterscreen, AmpLite Red fluorescence. AID 2472. hit rate 0.67% among 290,000; in the data active means activity change below about -30%
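First, compound is pin-transferred into glyceraldehyde-3-phosphate coupling-enzyme reagent at 57.5 uM final and held 10 min at RT. Next, substrate, coupling system and AmpLite Red are added. After 20 min RT, fluorescence (525/598 nm) is read.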
Tau fluor counter: counter-screen for tau fibril formation inhibitors. tau K18 P301L Alexa594 fluorescence, heparin fibrillization. hit rate 0.93% among 280,000. AID 1463. Potency, µM (doses to about 57.7 µM), for the others: at the highest dose activity change, negative = decrease; further: potency means the concentration at half of the fitted maximal effect; nearly all actives have a fitted effect of over 55% in size
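Human tau K18 P301L (15 uM unlabeled, 0.24 uM Alexa 594-labeled) in 100 mM sodium acetate pH 7 with 20 uM heparin, 6 hr at 37 C. ThT 30 uM added, 1 hr ambient; Alexa 594 FP and total fluorescence read at 555/632 nm.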
* = called active by the depositor; ? = inconclusive; . = no result shown; [ ] = another dose, or the depositor's remark. An excerpt weighted towards active compounds, which were near 3% of everything screened. Unless noted, the call rests on the fitted dose curve; in most records, active means well fitted curve in the direction sought with a large enough effect; inconclusive means small, poorly fitted or top-dose-only effect, or another doubt; inactive means no such curve, though single readings can be large; an effect the other way counts as inactive or inconclusive. Unless noted, on the % scale 0 is the no-effect control and ±100 the full control effect.

SMILES	Tau fibril ThT	JMJD2E inh	Tau FP inhib	FBPA coupling cs	Tau fluor counter
O=[N+]([O-])c1cc(Br)c(O)c(/C=N/Nc2nnnn2-c2cccc3ccccc23)c1	15.8µM*	?	?	0.3	?
O=C(Nc1nccc(-c2cccs2)n1)c1ccccc1Cl	-6.2%	?	0.5%	7.1	-6.2%
CN=c1scc(C)n1/N=C/c1ccc(O)c(O)c1O	7.08µM*	7.94µM*	25.1µM*	-59.2*	?
COc1ccc(-c2coc3cc(O)ccc3c2=O)c(O)c1O	10µM*	11.2µM*	15.8µM*	-13.2	12.6µM*[quencher]
O=S(=O)(Nc1ccc(Cl)cc1)c1ccc(NS(=O)(=O)c2ccc3c(c2)OCCO3)cc1	13.9%	.	14.1µM*	.	?
CC(c1ccccc1)C1C(C#N)=C(N)SC(N)=C1C#N (configuration not stated)	?	?	-4.6%	0.3	-9.1%
CN1CCN(C(=O)C2=C[C@H](c3csc4ccccc34)C[C@H](OCc3ccc(CO)cc3)O2)CC1	-1.8%	-14.2%	1.2%	-1.2	-4.7%
CCCCCOC(=O)c1[nH]c2c(c1C)C(=O)C(C(=O)OC)C(C)C2 (configuration not stated)	-10.5%	-1.5%	-3.2%	0.8	-22.1%
COc1ccc(C2/C=C\CN(C(=O)C3CCCCC3)C(Cc3ccccc3)C(=O)N2Cc2ccc(F)cc2)cc1 (configuration not stated)	.	.	.	-0.7	.
Cc1cccc(NC(=O)CSc2nc3ccccc3c3nc(CCn4cncc4C)nn23)c1	?	.	-5.9%	.	-17.4%
O=C(O)c1ccc(N=Nc2c(O)[nH]c3ccccc23)cc1	15.8µM*	-9.1%	5.3%	-2.1	-10.1%
Cc1ccc2c(C)cc(=S)[nH]c2c1	-6.8%	-0.4%	1.0%	-0.9	-0.8%
Cc1ccc(CNC(=O)c2cccc(-n3cnc4cccnc43)c2)cc1	7.6%	.	-3.7%	.	-6.5%
COc1cc(NS(=O)(=O)c2ccc3[nH]c4c(c3c2)CCCCCC4)cc(OC)c1	-6.5%	.	-5.3%	.	8.91µM*[quencher]
O=C1NCC(O)=C1C=Nc1ccccc1O	-7.0%	17.8µM*	-4.8%	-0.3	-1.0%
C=CCC(CC=C)(CNC(=O)C(=O)Nc1cccc(C(F)(F)F)c1)c1ccccc1	-15.9%	.	-10.2%	.	-21.0%
COc1ccccc1N=C1SC(C(=O)Nc2ccccc2OC)CC(=O)N1C (configuration not stated)	-2.2%	.	-0.1%	.	-9.0%
NC(=O)COC(=O)c1ccc(Cl)c(S(=O)(=O)N(Cc2ccccc2)c2ccc(Cl)cc2)c1	-16.0%	5.6%	?	5.6	?
C=CCC(C)(Nc1ccccc1)C(=O)OCC (configuration not stated)	-4.8%	-3.2%	-0.4%	0.3	-2.8%
C#CCCCO/N=C1/C[C@@H](O)[C@@H](O)[C@@H]2[C@@H]3C(=O)N(CC)C(=O)[C@H]3CC[C@H]12	-0.3%[11.5 µM]	.	7.9%[11.6 µM]	-0.3	1.5%[11.6 µM]
Cc1cc(C)cc(NS(=O)(=O)c2ccc3[nH]cc(C(=O)NC4CCCCC4)c(=O)c3c2)c1	?	.	7.94µM*	.	?
O=C(Cl)COCc1ccccc1	.	.	.	0.5	.
Cc1cc(Nc2sc(C(=O)c3ccc(F)cc3)c(N)c2C(=O)Nc2ccc(F)cc2)ccc1Cl	20µM*	.	-12.0%	.	10µM*[quencher]
O=C1CSC(=S)N1Cc1cccnc1	31.6µM*	-9.5%	-10.8%	-29.1	-6.3%
O=C(Nc1ccncc1)Nc1ccc(F)c(Cl)c1	6.7%	-7.0%	?	-0.7	?
SMILES	Tau fibril ThT	JMJD2E inh	Tau FP inhib	FBPA coupling cs	Tau fluor counter
CC1=NN(c2ccccc2)C(=O)/C1=C\c1c(C)[nH]n(-c2ccccc2)c1=O	?	-5.0%	0.4%	2.1	-17.6%
Cc1ccc2nc(-c3ccncc3)c(Nc3ccc(C(C)C)cc3)n2c1	-0.4%	.	12.1%	.	-15.5%
CC(C)(S)[C@@H](N)C(=O)O	?	2.24µM*	?	-0.7	-16.8%
CCNc1cccc2c1C(=O)N(C)C2=O	2.1%	1.2%	-2.3%	-0.7	0.7%
Nc1n[nH]c(=S)n1/N=C1/C(=O)Nc2ccccc21	17.8µM*	7.08µM*	?	-6.4	-25.2%
CC(=O)N1c2ccccc2C(C)(c2ccc(C)cc2)CC1(C)C (configuration not stated)	-15.8%	.	-1.5%	.	-14.4%
CCc1ccc(OCC(=O)NC2CC(C)(C)NC(C)(C)C2)cc1	12.6µM*	2.5%	-5.3%	0.5	-9.8%

Assay outcomes from PubChem BioAssay.
